In ChEMBL document CHEMBL3988442, “University of Dundee, Small-Polar-MMV Screening Library” (2021):
Screen size: about 69,000 compounds; about 950 (1.4%) showed an effect of 50% or more. The list comes from a sample in which strong results are over-represented; it also holds similar structures and randomly drawn compounds.

What follows are compounds tested on Mycobacterium tuberculosis (assay: Cornell M. t heat shock assay; note: in the data most compounds retested in dose-response had high values).
Assay type: functional, organism-based
Parameters: dose or concentration left out as unconfirmed
`COc1ccccc1CN(CCCn1ccnc1)CC1CCOC1.O=C(O)CC(O)(CC(=O)O)C(=O)O` (stereo not drawn) was tested, and the “Percent Effect” value was 0.5182%. In the case of `Cc1nc(CCN)cc(N2CCOc3ccc(Cl)cc3C2)n1`, the “Percent Effect” value was 51.61%. For `Cc1cccc(CN2CC3(CCN(C4CCOC4)CC3)OCC2=O)n1.O=C(O)C(F)(F)F.O=C(O)C(F)(F)F` (stereo not drawn), the “Percent Effect” value was -30.47%. For `Cc1cc(N(C)C)nc(C2CCCN2)n1.Cl.Cl` (stereo not drawn), the “Percent Effect” value was -13.2%. `CC(C)c1n[nH]c(C(=O)Nc2ccccn2)c1Br` was tested, and the “Percent Effect” value was -0.4918%. `CC(=O)N1CCC(c2nc3ccc(NC4CCC4)cn3n2)CC1.O=C(O)C(F)(F)F` was tested, and the “Percent Effect” value was 21.7%. In the case of `CCCn1cnnc1CNC(=O)C1COc2ccc(OC)cc2C1` (stereo not drawn), the “Percent Effect” value was -18.38%. For `COc1cc(Cl)cc(CN2CCCC(N3CCCC3)C2)c1OC` (stereo not drawn), the “Percent Effect” value was 98.75%. For `Cc1cc(NC(=O)C(C)N2CCCN(c3nccs3)CC2)on1` (stereo not drawn), the “Percent Effect” value was 10.96%. `COCCNc1nc2c(c(NCCc3cccs3)n1)CCNCC2` was tested, and the “Percent Effect” value was 55.02%. For `O=C(Nc1cccnc1)[C@@H]1COC[C@H]2CN(C3CCCC3)C[C@H]21.O=C(O)C(F)(F)F.O=C(O)C(F)(F)F`, the “Percent Effect” value was -37.6%. For `CNC(=O)C1CN(c2ccc(F)cc2)CCN1.Cl` (stereo not drawn), the “Percent Effect” value was -9.726%. With `Cc1cccc(CN(Cc2ccccn2)S(=O)(=O)N(C)C)c1` the “Percent Effect” value was -11.53%. In the case of `CCN(CC)CC1CN(Cc2cccc(C#N)c2)Cc2nccn2C1.O=C(O)C(F)(F)F.O=C(O)C(F)(F)F` (stereo not drawn), the “Percent Effect” value was -22.76%. In the case of `Cc1ncc(CN2CCc3c(nc(-c4ccccn4)[nH]c3=O)C2)n1C`, the “Percent Effect” value was 8.847%. In the case of `CCN1CCn2c(C)cnc2C12CCN(C(=O)COC)CC2.O=C(O)C(F)(F)F.O=C(O)C(F)(F)F`, the “Percent Effect” value was -13.45%. In the case of `COc1ccc(NC(=O)NC(C)Cn2cccn2)cn1` (stereo not drawn), the “Percent Effect” value was 0.2337%. With `COCCCNC(=O)Cn1c(-c2cccc(Cl)c2)nc(C)cc1=O` the “Percent Effect” value was 10.79%. `COC[C@H]1CC[C@@H]2[C@@H](CCN2Cc2ccccn2)O1.O=C(O)C(F)(F)F.O=C(O)C(F)(F)F` was tested, and the “Percent Effect” value was -12.12%. With `O=C(NCCOc1ccccc1)Nc1cc(C(F)(F)F)c[nH]c1=O` the “Percent Effect” value was 24.31%. `CCn1ccnc1CN1CCCC1Cn1cc(C)cn1` (stereo not drawn) was tested, and the “Percent Effect” value was 89.45%. In the case of `CC(=O)N1CCC[C@@H](NCc2c[nH]c3ccccc23)[C@@H]1c1ccc(C)s1.Cl`, the “Percent Effect” value was 67.48%. In the case of `CCn1nc(C)c(CN(Cc2ccccn2)Cc2ccccc2Cl)c1C`, the “Percent Effect” value was 58.2%. In the case of `COCCNC(=O)Cn1ccc2ccc(F)cc21`, the “Percent Effect” value was 14.54%. With `CN1CCC(c2nc3ccc(-c4cccc(F)c4)cn3n2)CC1.O=C(O)C(F)(F)F` the “Percent Effect” value was 3.867%. For `O=C(Cc1ccc(F)cc1)N1CCn2cc(Cn3cccn3)nc2C1.O=C(O)C(F)(F)F`, the “Percent Effect” value was 1.862%. `CCN(CC)c1ccc2ccc(C(=O)N3CCCCO3)cn12.O=C(O)C(F)(F)F` was tested, and the “Percent Effect” value was 56.41%. For `Cl.OC1(c2ccc(F)cc2)CCN(Cc2ccccc2N2CCCC2)CC1`, the “Percent Effect” value was 3.038%. For `Cn1cc(CN2CCc3c(nc(-c4ccccn4)[nH]c3=O)C2)cn1`, the “Percent Effect” value was -205.6%. For `Clc1ccc2cccnc2c1CN1CCCC(Cn2cncn2)C1` (stereo not drawn), the “Percent Effect” value was 18.36%. In the case of `CN1C(=O)C(c2ccccc2)CC12CCN(CCO)CC2.O=C(O)C(F)(F)F` (stereo not drawn), the “Percent Effect” value was -21.97%. With `CN(C)CCNC(=O)c1ccc2ccc(N(C)CC3CC3)n2c1` the “Percent Effect” value was -34.83%. With `CS(=O)(=O)NC[C@]12COC[C@H]1CN(CC1CCCC1)C2.O=C(O)C(F)(F)F` the “Percent Effect” value was -15.72%. In the case of `CCN(CC)Cc1cn2c(n1)CN(C(=O)Cc1ccsc1)CC2.O=C(O)C(F)(F)F`, the “Percent Effect” value was -4.189%. `CCn1c(CN(C)Cc2cnc(C)s2)nc2cc(F)ccc21` was tested, and the “Percent Effect” value was -9.437%. With `Cc1ccc2nc(CN(C)Cc3[nH]nc4c3CCC4)[nH]c2c1C` the “Percent Effect” value was 98.38%. With `Cc1nn(C)c(C)c1S(=O)(=O)N1C[C@@H]2C[C@@H](C)O[C@@H]2C1.O=C(O)C(F)(F)F` the “Percent Effect” value was 3.558%. `CC(C)c1cc(N(C)Cc2noc(C3CCCC3)n2)n2nccc2n1` was tested, and the “Percent Effect” value was 67.06%. With `O=C(O)C(F)(F)F.O=C(c1ccc2ccccc2n1)N1CCC2(CCN2c2ncccn2)C1` (stereo not drawn) the “Percent Effect” value was -9.605%. For `N#Cc1ccc(NC2CCN(c3ncccn3)CC2)cc1Cl`, the “Percent Effect” value was -23.07%. For `CCCc1cc(=O)[nH]c(-c2ccccc2CN(C)CCC(C)C)n1`, the “Percent Effect” value was -7.876%. For `CCCn1cc(-c2ccnc(NC3CCc4ccccc43)n2)c(C)n1` (stereo not drawn), the “Percent Effect” value was 18.89%. In the case of `Cc1ccc(N2CC[C@H]3O[C@H](C(=O)N4CCCCO4)CC[C@H]32)nn1.O=C(O)C(F)(F)F`, the “Percent Effect” value was 36.81%. With `C[C@@H]1CN(Cc2c[nH]c(CC3CCCC3)n2)CC[C@]1(C)O` the “Percent Effect” value was -1.066%. With `CCc1c(C)[nH]c(C2(N)CCCCC2)nc1=O.Cl` the “Percent Effect” value was -31.03%. For `COC[C@H]1CC[C@@H]2[C@@H](CCN2Cc2ccco2)O1.O=C(O)C(F)(F)F`, the “Percent Effect” value was -6.92%. `COC1CN(C(=O)CC(C)(C)C)CCC(=O)N(C)c2ccccc21` (stereo not drawn) was tested, and the “Percent Effect” value was 48.93%. With `Cc1noc(C)c1CN1CCO[C@H]2CN(Cc3ccc(F)cc3)C[C@H]21.O=C(O)C(F)(F)F.O=C(O)C(F)(F)F` the “Percent Effect” value was -6.13%. For `CC(C)n1cnc2ccc(NC(=O)CCCn3cccn3)cc2c1=O`, the “Percent Effect” value was -15.69%. `CC(C)C(=O)N1CCN(C(=O)c2cc(C(C)C)on2)[C@H]2CS(=O)(=O)C[C@H]21` was tested, and the “Percent Effect” value was -10.22%. `O=c1c2cnc(N3CCOCC3)nc2ccn1Cc1ccco1` was tested, and the “Percent Effect” value was -1.985%. For `Cn1cc(CN2C[C@H](Oc3ncccc3F)[C@H]3OCCC[C@H]32)cn1.O=C(O)C(F)(F)F.O=C(O)C(F)(F)F.O=C(O)C(F)(F)F`, the “Percent Effect” value was -12.51%. In the case of `CC(C)n1cc(C(=O)NC2CCS(=O)(=O)C2)c2ccccc2c1=O` (stereo not drawn), the “Percent Effect” value was -0.4948%. `COc1cccc(C(=O)N2C[C@H]3CC[C@@H]2CN(Cc2cscn2)C3)c1` was tested, and the “Percent Effect” value was -27.99%. For `CCOCCCn1c(NC(=O)c2cnc(C)s2)nc2ccccc21`, the “Percent Effect” value was -7.023%. For `CC(C)CN1CC[C@H](c2nnc(COc3ccc(F)cc3)o2)C1`, the “Percent Effect” value was 15.46%. For `CC(C)(C)C(=O)N1C[C@H](c2ccsc2)[C@H]2CN(C3CCCCC3)CC[C@H]21.Cl`, the “Percent Effect” value was 6.818%. In the case of `CC(C)COC(C)C(=O)NCCNC(=O)C(C)C` (stereo not drawn), the “Percent Effect” value was -3.282%. With `Cc1nc(C)n(CC2CCCN2Cc2ncc(C(C)(C)C)o2)n1` (stereo not drawn) the “Percent Effect” value was 8.269%. With `Cn1ccnc1CN1CCC2(CC1)COC2.O=C(O)C(F)(F)F` the “Percent Effect” value was 6.701%. For `Cc1nc[nH]c1C(=O)N1CCC2(CC1)CN(CCN(C)C)C(=O)O2`, the “Percent Effect” value was 17.79%. `c1ccc(Oc2ccc(OC34CCCN(CC3)C4)cc2)cc1` (stereo not drawn) was tested, and the “Percent Effect” value was 98.13%. For `O=C1NCC2(CCCN(C(=O)Cn3nc4ccccc4n3)CC2)O1` (stereo not drawn), the “Percent Effect” value was 102.6%. In the case of `CCc1nc(CN2CCCN(C(=O)c3cnc[nH]3)CC2)cs1`, the “Percent Effect” value was 30.64%. `Cc1cccc(C(=O)N2C[C@@H](C)[C@@]3(CCN(c4ccsc4)C3=O)C2)n1.O=C(O)C(F)(F)F` was tested, and the “Percent Effect” value was 5.09%. In the case of `O=C(O)C(F)(F)F.O=C(O)C(F)(F)F.O=C1COC2(CCN(Cc3cccnc3)CC2)CN1`, the “Percent Effect” value was -2.798%. In the case of `O=c1cc(CN2CCCC2)nc2n1CCCN(CC1CCOCC1)C2`, the “Percent Effect” value was -14.03%. In the case of `Cc1cc(-c2nccs2)nc(C2CCN(Cc3ccncc3)CC2)n1.Cl`, the “Percent Effect” value was -12.67%. For `Cn1ccnc1C(NCc1csc(Br)c1)c1ccccc1` (stereo not drawn), the “Percent Effect” value was 103.5%. `Cc1nc(N2CCOCC2)nc2c1CCN(Cc1ccsc1)CC2.O=C(O)C(F)(F)F` was tested, and the “Percent Effect” value was 3.426%. In the case of `Cc1ccc(CN2C[C@@H]3CN(C(=O)c4cccn4C)C[C@@H]3C2)cc1.O=C(O)C(F)(F)F`, the “Percent Effect” value was -6.874%. `c1cnnc(NCC2CN(CCN3CCCCC3)CCO2)c1` (stereo not drawn) was tested, and the “Percent Effect” value was 4.077%. In the case of `CO[C@H]1CN(CC2CC2)[C@@H]2CCCO[C@H]12.O=C(O)C(F)(F)F`, the “Percent Effect” value was 13.63%. `CCN(CC)Cc1cn2c(n1)CN(C(=O)c1cc(C)on1)CC2.O=C(O)C(F)(F)F` was tested, and the “Percent Effect” value was -2.302%. With `CNc1nc(C2CCCN2)nc2c1CCN(S(=O)(=O)C1CCCCC1)C2.Cl` (stereo not drawn) the “Percent Effect” value was 12.62%. In the case of `O=C(O)C(F)(F)F.O=C(O)C(F)(F)F.O=C1C[C@H]2[C@@H](CCN2C(=O)Cc2ccsc2)N1Cc1cccnc1`, the “Percent Effect” value was -3.092%. `Cc1ccc(N(CC(=O)N2CCCCC2)C(=O)C2CCCO2)cc1` (stereo not drawn) was tested, and the “Percent Effect” value was -0.08324%. `COCCC(=O)N1CCC(c2cncc(Oc3cccnc3)n2)CC1` was tested, and the “Percent Effect” value was 51.38%. In the case of `Cc1cc(NCCSc2nccn2C)n2ncnc2n1`, the “Percent Effect” value was -35.12%. With `Cc1ccc(-c2nc(CN3CCn4c(nnc4C4CC4)C3)cs2)o1` the “Percent Effect” value was 171.6%. With `c1coc(-c2nc3c(c(NCc4n[nH]c5c4CCC5)n2)CCNCC3)c1` the “Percent Effect” value was -50.31%. In the case of `CS(=O)(=O)N1CCN(c2ccnc(N3CCCC3)n2)CC1`, the “Percent Effect” value was 3.373%. With `c1cnn(CC2CN(c3ncnc4ccsc34)CCO2)c1` (stereo not drawn) the “Percent Effect” value was 105.5%. `Cc1cccc(C(=O)N2C[C@@H]3COC[C@@H](CC(=O)N4CCCC4)[C@@H]3C2)n1.O=C(O)C(F)(F)F` was tested, and the “Percent Effect” value was -12.77%. In the case of `Cc1ccc(CN(CCCn2ccnc2)Cc2cnn(C)c2)s1.O=C(O)CC(O)(CC(=O)O)C(=O)O`, the “Percent Effect” value was -39.87%. `O=C(C1NCCc2[nH]cnc21)N1CCC2(C=Cc3ccccc32)CC1` (stereo not drawn) was tested, and the “Percent Effect” value was 4.298%. `O=C(O)C(F)(F)F.O=C(c1cccnc1)N1CCC2(CCN(C(=O)N3CCCC3)CC2)C1` was tested, and the “Percent Effect” value was 2.065%. In the case of `CSc1ccc(CNC(c2ccc(F)cc2)c2nccn2C)cc1` (stereo not drawn), the “Percent Effect” value was 112.9%.
